ALDH1A1 inh: qHTS Assay for Inhibitors of Aldehyde Dehydrogenase 1 (ALDH1A1); Purified ALDH1A1, NADH fluorescence, propionaldehyde substrate; hit rate 7.3% among 220,000; Potency, µM (series often up to 75.3 µM), actives largely listed as inhibitors; Aldehyde dehydrogenase 1A1 (Homo sapiens), P00352
KinaseGlo FLuc: Counterscreen for Luciferase (Kinase-Glo TM) Inhibition | Kinase-Glo luciferase, ATP luminescence, 8 min | AID 1379, 2008 | Luciferin 4-monooxygenase (Photuris pensylvanica), Q27757 | Potency, µM (doses to about 38.3 µM), hits mostly inhibitors | hit rate 0.28% among 200,000; active = well fitted inhibition curve with a large enough effect; inconclusive = small, poorly fitted or top-dose-only effect; note: nearly all actives have a fitted effect of over 60% in size
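Inhibition of Kinase-Glo luciferase light generation was assessed at 10 uM ATP in pH 7.2 imidazole buffer, with luminescence measured after eight minutes at ambient temperature.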
IMPase inh: qHTS Assay for Identifying the Cell-Membrane Permeable IMPase Inhibitors; 120,000 tested, under 10 active; AID 901, 2007; inhibition (IP1 accumulation), % at 46.1 µM; CHO-M1 cells, IP1 accumulation, HTRF TR-FRET ratio; active = well fitted curve in the direction sought with a large enough effect in the signal ratio, not every such curve was filed as active; inconclusive = small, poorly fitted or top-dose-only effect, or a change in a side signal; inactive = no such curve, though single readings can be large or run the other way; the % refers to the signal ratio;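 note: cells stimulated with carbachol in lithium chloride buffer; higher means more IMPase inhibition seen as more IP1 and lower FRET ratio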
Target sequence (P97697 whole entry, looked up): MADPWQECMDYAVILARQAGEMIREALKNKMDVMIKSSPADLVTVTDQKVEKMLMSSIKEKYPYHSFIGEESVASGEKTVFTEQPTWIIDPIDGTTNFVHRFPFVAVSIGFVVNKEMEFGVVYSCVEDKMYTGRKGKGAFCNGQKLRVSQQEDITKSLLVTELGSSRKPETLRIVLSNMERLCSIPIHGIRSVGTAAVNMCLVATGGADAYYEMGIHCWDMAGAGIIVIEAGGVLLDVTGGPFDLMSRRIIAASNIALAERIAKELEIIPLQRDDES
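Cellular IMPase inhibition is scored as a rise in cytosolic IP1, detected by competitive TR-FRET between d2-labelled IP1 and a europium anti-IP1 antibody. M1-expressing CHO cells were stimulated with carbachol for 30 min at 37C, with lithium (50 mM LiCl) present in the buffer.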
PNC assembly inh: High Content Assay for Compounds that inhibit the Assembly of the Perinucleolar Compartment | PC3M PTB-GFP, PNC prevalence imaging, 16 h; active compounds read low | activity change (PNC), negative = inhibition, % at 10 µM | AID 2417, 2010 | hit rate 3.1% among 140,000;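 active = readout at or below -70, meaning at least 70% loss of cells showing the perinucleolar compartment, a nuclear body marking cancer cells; inconclusive = readout between -30 and a set limit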
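Read-out is percentage of cells bearing a perinucleolar compartment, from automated 20x imaging of fixed, Hoechst-stained PC3M PTB-GFP cells. Cells were seeded 4 h, then exposed 16 h to compound (23 nl of library stock) in duplicate plates.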
LMNA splice mod: qHTS Assay for Modulators of Lamin A Splicing. hit rate 0.01% among 200,000. Potency, µM (doses to about 46.1 µM), most hits filed as inhibitors. HeLa LMNA splicing GFP/RFP minigene ratio, 48 h; active = well fitted inhibition curve with a large enough effect in the signal ratio, with a control signal flat, not every such curve was filed as active; inconclusive = small, poorly fitted or top-dose-only effect, or effect the other way, or a change in a side signal; the % refers to the signal ratio
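S3 HeLa cells stably expressing lamin A-EGFP splicing minigene plus DsRed2, 600 cells/well, 48 h compound exposure at 37C. Laser-scanning cytometry; analysed as GFP (500-530 nm)/RFP (575-640 nm) total intensity ratio; 0.5% DMSO vehicle.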
HPGD block: qHTS Assay for Inhibitors of HPGD (15-Hydroxyprostaglandin Dehydrogenase); 15-hydroxyprostaglandin dehydrogenase [NAD(+)] (Homo sapiens), P15428; Potency, µM, actives largely listed as inhibitors; purified HPGD, NADH fluorescence kinetic, PGE2 substrate; hit rate 4.3% among 150,000
Target sequence (P15428 whole entry, looked up): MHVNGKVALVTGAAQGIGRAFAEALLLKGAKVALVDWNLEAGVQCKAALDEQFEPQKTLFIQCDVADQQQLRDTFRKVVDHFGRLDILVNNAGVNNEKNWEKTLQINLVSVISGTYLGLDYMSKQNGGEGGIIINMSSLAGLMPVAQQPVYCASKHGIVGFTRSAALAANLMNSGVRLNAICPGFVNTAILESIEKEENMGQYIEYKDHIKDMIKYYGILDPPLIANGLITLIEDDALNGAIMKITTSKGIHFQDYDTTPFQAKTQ
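NADH formation kinetics: reaction with 30 uM PGE2 and 1 mM NAD+ (final), 20 nM enzyme, Tris-HCl pH 8 with Tween 20, after 15 min compound preincubation at room temperature. Fluorescence change, last versus first of five reads.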
A number is an active result; . = inactive; ? = inconclusive; / = not tested or not shown; ! = not active in a repeat; [ ] = remark or other dose. This is a sample that favours compounds with a hit; in the whole collection about 10% have one here. Unless noted, calls come from the whole dose curve; as a rule, active = well fitted inhibition curve with a large enough effect (not every such curve was filed as active); inconclusive = small, poorly fitted or top-dose-only effect, or another doubt; inactive = no such curve, though single readings can be large or run the other way.

SMILES | ALDH1A1 inh | KinaseGlo FLuc | IMPase inh | PNC assembly inh | LMNA splice mod | HPGD block
CC(C)(C)c1ccccc1O | 31.6µM | / | / | / | / | .
C=C1CC[C@H](O)C/C1=C/C=C1\CCC[C@]2(C)[C@@H]([C@H](C)CCCC(C)C)CC[C@@H]12 | ? | . | / | / | / | ?
N[C@@H](Cc1c[nH]c2cc([N+](=O)[O-])ccc12)C(=O)O | .[13.5 µM] | .[7.66 µM] | / | / | / | .
Cc1cc(C)cc(N2C(=O)NC(=O)/C(=C\C=C\c3ccco3)C2=O)c1 | ? | . | / | . | ? | 10µM
O=C(O)CCn1cc(C=C2C(=O)NC(=O)NC2=O)c(-c2ccc(Br)cc2)n1 | . | . | / | . | ? | 28µM
C/C(=N/OC(=O)N(C)C)c1ncc(C(F)(F)F)cc1N1CCOCC1 | ? | . | . | -84 | . | ?
CNCCc1c[nH]c2ccc(O)cc12 | . | . | . | / | ? | .
NC1(P(=O)(O)O)CCCCC1 | .[13.5 µM] | .[7.66 µM] | / | / | / | .
CCCCC/C=C\C/C=C\CCCCCCCCCC(=O)NCCc1ccc(O)c(O)c1 | . | . | / | / | / | .
COc1cc(CC(=O)OCC2=C[C@H]3[C@@H]4C(C)(C)[C@]4(OC(C)=O)[C@H](OC(=O)Cc4ccccc4)[C@@H](C)[C@]3(O)[C@@H]3C=C(C)C(=O)[C@@]3(O)C2)ccc1O | . | . | / | / | / | .
O=c1[nH]sc2cc(F)ccc12 | 1.4µM | . | / | / | ? | /
N[C@@H]1CCc2cc(O)c(O)cc2C1 | / | / | . | / | / | /
COc1ccc(N=Cc2c(O)n(CC3CCCO3)c(=O)[nH]c2=O)cc1 (stereo not drawn) | ? | . | / | . | . | ?
CC(C)c1ccc(N2C(=O)NC(=O)/C(=C/C=C/c3ccco3)C2=O)cc1 | . | . | / | . | . | 3.2µM
CCOc1c(Cl)cc(CNc2ccc(S(N)(=O)=O)cc2)cc1OC | . | . | / | . | ? | 25.1µM
CN1CCC(O)(c2ccc(Cl)cc2)C(C(=O)c2ccc(Cl)cc2)C1 (stereo not drawn) | 0.11µM | . | / | / | ? | /
Cn1c(=O)c2[nH]cnc2n(C)c1=O.[CH2-][C@H](Cc1cccc2cc(C(=O)O)c(=O)oc12)OC.[Hg].[OH-] | 3.2µM | .[7.66 µM] | / | / | / | 4µM
O=Cc1c(C(=O)O)n(Cc2ccc(Cl)cc2)c2ccccc12 | 13µM | . | . | . | ? | .
CC12CN3CC(C)(CN(C1)C3c1cccs1)C2O (stereo not drawn) | . | . | . | -107 | . | .
CCCCn1c(O)c(C=NCCCn2ccnc2)c(=O)[nH]c1=O | 18µM | . | . | . | . | .
COC(=O)c1ccccc1N | ? | / | / | / | / | .
O=C1NC(=O)N(Cc2ccccc2Cl)C(=O)/C1=C/N1CCOCC1 | . | . | . | . | . | .
O=C=NC1CCCCC1 | 28µM! | / | / | / | / | .
CCOC(=O)CN(C#N)c1nc(N(C)C)nc(N(C)C)n1 | 10µM | . | / | / | / | /
CN(C)c1ccc(N)cc1 | 14µM | / | / | / | / | .
SMILES | ALDH1A1 inh | KinaseGlo FLuc | IMPase inh | PNC assembly inh | LMNA splice mod | HPGD block
C[C@H](Br)CN(C[C@H](C)Br)c1ccc2c(c1)Cc1ccccc1-2 | .[13.5 µM] | .[7.66 µM] | / | / | / | .
O=C1NC(=O)C(=Cc2ccc(SC3CCCCC3)o2)C(=O)N1 | 25.1µM | . | / | / | / | /
Oc1cc(Cl)cc(Cl)c1 | . | / | / | / | / | .
O=C1NC(=O)C(=Cc2cc3c(cc2[N+](=O)[O-])OCO3)C(=O)N1 | 15.8µM | . | / | / | . | /
COc1ccc(C(C)=O)cc1CC(C(=O)c1ccc(C)c(C)c1)N(C)C (stereo not drawn) | . | . | . | . | . | .
CCCCOC(C)=O | ? | / | / | / | / | .
Cc1cc(/C=C2\C(=O)NC(=O)N(c3ccc(Cl)cc3)C2=O)c(C)n1C | . | . | / | / | / | /
CC(C)c1nccn1Cc1ccc(Cl)cc1Cl | .[13.5 µM] | .[7.66 µM] | / | / | / | .
ClP(Cl)(Cl)(Cl)Cl | / | / | / | / | / | .
BrC(Br)Br | . | / | / | / | / | .

Compound activity deposited in PubChem by National Center for Advancing Translational Sciences (NCATS).
